Source: PubChem BioAssay
The source made the active and inactive calls.

Key:
[1] = compound effects on lung adenocarcinoma cell viability – A549, calcein-AM fluorescence, 48 h, basal, profiling panel (AID 1162); conditions: higher = more signal
[2] = compound effects on differentiated 3T3-L1 adipocyte viability – cell-based, 3T3-L1 adipocytes, calcein-AM fluorescence, 48 h, basal, profiling panel (AID 1163); conditions: 3T3-L1 adipocytes viability, higher = more signal
[3] = compound effects on hepatocellular carcinoma cell viability – HepG2, calcein-AM fluorescence, 48 h, basal, profiling panel (AID 1164); conditions: higher = more signal
[4] = compound effects on multiple myeloma cell viability – MM1S, calcein-AM fluorescence, 48 h, basal, profiling panel (AID 1165); conditions: higher = more signal
[5] = calcein-AM signal in unstimulated myeloma cells – cell-based, calcein-AM fluorescence, 48 h, PK04 Diversity Set, profiling panel (AID 1166); conditions: RPMI8226 myeloma viability, higher = more signal;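 also: cells grown under basal conditions without added stimulus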
[6] = JC-1 mitochondrial signal, unstimulated HepG2 cells – cell-based, JC-1 fluorescence, 24 h, 100 nL compound, profiling panel (AID 1167); conditions: HepG2 mitochondrial potential, higher = more signal
[7] = JC-1 mitochondrial signal, unstimulated adipocytes – cell-based, JC-1 fluorescence, 3T3-L1 adipocytes, 24 h, 100 nL compound, profiling panel (AID 1168); conditions: JC-1 mitochondrial fluorescence, higher = more signal, called active from +8 up or from −8 down
[8] = JC-1 mitochondrial signal, unstimulated myeloma cells – cell-based, JC-1 fluorescence, RPMI8226, 24 h, 100 nL compound, profiling panel (AID 1169); conditions: JC-1 mitochondrial potential fluorescence, higher = more signal
[9] = JC-1 mitochondrial signal, unstimulated MM1S myeloma – cell-based, JC-1 fluorescence, 24 h, 100 nL compound, profiling panel (AID 1170); conditions: MM1S mitochondrial potential, higher = more signal
[10] = resazurin metabolic signal in A549 cells – cell-based, resazurin fluorescence, 24 h, PK04 Diversity Set, profiling panel (AID 1171); conditions: A549 viability, higher = more signal, called active from +8 up or from −8 down
Also: test concentration not given here.

Row | SMILES | z-score [1] | z-score [2] | z-score [3] | z-score [4] | z-score [5] | z-score [6] | z-score [7] | z-score [8] | z-score [9] | z-score [10]
1 | Cc1cc2c(nc1C)CCCCN2CC(O)CN1CCCc2nc(-c3ccc(Br)cc3)ccc21 (stereo not given) | 1.54 | -0.829 | 1.62 | 0.322 | -0.697 | -0.814 | -0.16 (inactive) | 0.357 | -0.536 | -0.379 (inactive)
2 | C=CC[C@@H]1C=C[C@H](Oc2ccc(C)cc2)[C@@H](COC(=O)NCc2cccc3ccccc23)O1 | -0.273 | 0.479 | -0.542 | -1.41 | -1.71 | 0.294 | -0.483 (inactive) | 0.78 | 0.147 | 1.99 (inactive)
3 | CCN(CC)CC(O)CN1CCCCc2nc(C)c(C)cc21 (stereo not given) | -0.0127 | -0.054 | 0.776 | 0.288 | 0.378 | 0.68 | 0.109 (inactive) | 0.316 | -0.989 | 0.985 (inactive)
4 | COC(=O)CC=C[C@@H](C)[C@@H](C=NOC(C)CN1CCCCc2nc(C)c(C)cc21)NS(=O)(=O)c1ccc(C)cc1 (stereo not given in full) | -0.366 | 0.61 | 0.0477 | 0.0238 | -0.141 | -0.246 | -0.442 (inactive) | -1.02 | -0.0131 | -0.204 (inactive)
5 | CCOC(=O)[C@H](CC(C)C)NC(=O)CCC1CC(OC(=O)NCCc2ccc(F)cc2)CC2(CCCC(COC(=O)NCc3cccc4ccccc34)O2)O1 (stereo not given in full) | -0.491 | -0.679 | -2.03 | -3.43 | -3.14 | 0.26 | -0.0268 (inactive) | 0.219 | -1.56 | 1.15 (inactive)
6 | COC(=O)[C@H](C)NC(=O)CCC1CC(OC(=O)NCc2ccc3c(c2)OCO3)CC2(CCCC(COC(=O)NCCc3ccc(Cl)cc3)O2)O1 (stereo not given in full) | -0.508 | 0.38 | -0.796 | -0.99 | -1.27 | 0.718 | -0.527 (inactive) | -0.342 | -0.864 | 1.02 (inactive)
7 | CC(CCC(=O)OC[C@H]1O[C@H](C#Cc2ccccc2)C=C[C@@H]1Oc1ccc(C)cc1)=NOC(C)CN1CCCCc2nc(C)c(C)cc21 (stereo not given in full) | 0.393 | -0.239 | 0.0574 | -2.15 | -1.73 | 1.34 | -2.02 (inactive) | -0.325 | -0.737 | 0.599 (inactive)
8 | COC(=O)[C@H](C)NC(=O)CCC1CC(OC(=O)NCc2ccc3c(c2)OCO3)CC2(CCCC(COC(=O)NCc3ccccc3)O2)O1 (stereo not given in full) | 3.03 | -0.645 | 0.558 | -0.147 | 1.27 | 1.33 | 0.552 (inactive) | 0.195 | -0.882 | 0.409 (inactive)
9 | CC(=O)OC[C@H]1O[C@H](CC=NO[C@H](C)c2cn([C@@H]3COC[C@H]3O)nn2)C=C[C@@H]1OC(C)=O | 0.674 | 0.062 | 0.631 | 0.621 | 0.479 | 0.00468 | 1.13 (inactive) | 0.418 | -0.466 | -0.145 (inactive)
10 | O=C1[C@H]2CCn3c(=O)n(-c4ccccc4)c(=O)n3[C@H]2[C@H](O)[C@@H]2O[C@H]12 | 0.0313 | -0.226 | -0.352 | -1.32 | -0.19 | -0.237 | -0.169 (inactive) | -0.104 | -0.351 | -0.331 (inactive)
11 | CCOC(=O)[C@H](CC(C)C)NC(=O)CCC1CC(OC(=O)NCc2ccc3c(c2)OCO3)CC2(CCCC(COC(=O)NCCOC)O2)O1 (stereo not given in full) | 0.0414 | -0.453 | -0.0998 | -0.418 | 0.457 | 0.11 | 0.65 (inactive) | 0.413 | -0.359 | 0.689 (inactive)
12 | C[C@H]1CC[C@H]2C(=O)O[C@H](CO)CN2[C@@H]1c1ccc(Br)cc1 | 0.889 | -0.214 | 0.547 | 0.349 | -0.73 | 0.0194 | -0.526 (inactive) | 0.301 | -0.434 | 0.581 (inactive)
13 | C[C@@H]1CC[C@H]2C(=O)O[C@@H](COc3ccc(C(C)(C)C)cc3)CN2[C@H]1c1ccc(Br)cc1 | 0.255 | -0.076 | 0.0944 | -1.26 | -0.794 | -1.31 | -1.16 (inactive) | -0.16 | 0.455 | 1.71 (inactive)
14 | CC(=O)OC[C@H]1O[C@H](CC=NOC(C)CN2CCCCc3nc(C)c(C)cc32)C=C[C@@H]1OC(C)=O (stereo not given in full) | -0.348 | -1.19 | -0.276 | 0.0965 | -1.26 | -0.681 | -1.05 (inactive) | -0.31 | -0.182 | -0.146 (inactive)
15 | O=C1CCCC=C1C(O)COCc1ccccc1 (stereo not given) | 0.384 | -1.41 | -1.13 | -0.265 | 0.729 | -0.143 | -0.649 (inactive) | 0.728 | -0.0651 | 0.0235 (inactive)
16 | CCOC(=O)[C@H](Cc1ccccc1)NC(=O)CCC1CC(OC(=O)NCc2cccc3ccccc23)CC2(CCCC(COC(=O)NCCc3ccccc3OC)O2)O1 (stereo not given in full) | -0.111 | -0.211 | -0.521 | -0.123 | -1.39 | 0.527 | -0.177 (inactive) | -0.0487 | -0.193 | 0.737 (inactive)
17 | C[C@H]1CC[C@H]2C(=O)N[C@H](Cc3ccccc3)C(=O)N2[C@@H]1c1ccccc1 | -0.103 | 0.283 | 0.194 | -0.643 | 0.0185 | 0.399 | -0.556 (inactive) | 0.471 | 1.28 | -0.232 (inactive)
18 | CC(C)=NOC(C)CN1CCCCc2nc(C)c(C)cc21 (stereo not given) | 0.0529 | -0.047 | -0.018 | -0.3 | -0.637 | -0.792 | -0.78 (inactive) | -0.633 | 0.354 | -0.585 (inactive)
19 | O=C1C2=CC[C@H]3C(=O)N(C4CCCCC4)C(=O)[C@H]3[C@H]2[C@H](O)[C@@H]2O[C@H]12 | -3.85 | 1.13 | -4.38 | -3.05 | -3.91 | 0.771 | 2.71 (inactive) | -1.02 | -2.83 | -2.67 (inactive)
20 | CC(C)=CCCC(C)=CCON=C1C[C@@H](O)[C@@H](O)[C@@H]2[C@@H]3C(=O)N(Cc4ccc5c(c4)OCO5)C(=O)[C@@H]3CC[C@H]12 | -0.0007 | 0.0614 | -0.579 | -2.32 | -1.31 | -0.214 | -0.412 (inactive) | -0.655 | -0.488 | -0.0045 (inactive)
21 | CCN1C(=O)[C@H]2[C@H]3[C@H](O)[C@H](O)CC(=NOCC[C@@H]4C=C[C@H](OC(C)=O)[C@@H](COC(C)=O)O4)[C@@H]3CC[C@H]2C1=O | 1.03 | -0.286 | -0.296 | 0.0566 | -0.727 | -0.301 | -0.132 (inactive) | 0.572 | -0.306 | -0.774 (inactive)
22 | CCN1C(=O)[C@H]2[C@H]3[C@H](O)[C@H](O)CC(=NO[C@@H]4O[C@H](COC(C)=O)[C@@H](OC(C)=O)[C@H](OC(C)=O)[C@H]4OC(C)=O)[C@@H]3CC[C@H]2C1=O | 0.13 | -0.81 | -0.145 | -1.29 | -1.05 | -0.611 | -1.51 (inactive) | 0.69 | -0.654 | -0.959 (inactive)
23 | CC(C)=CCCC(C)=CCON=C1C[C@@H](O)[C@@H](O)[C@@H]2[C@@H]3C(=O)N([C@@H](C)c4ccccc4)C(=O)[C@@H]3CC[C@@H]12 | -0.412 | 0.934 | -0.341 | 0.176 | -0.249 | -0.781 | -0.598 (inactive) | 0.0813 | 0.114 | -0.21 (inactive)
24 | COC(=O)[C@H](C)NC(=O)CCC1CC(OC(=O)NCc2cccc3ccccc23)CC2(CCCC(COC(=O)NCCCN3CCCC3=O)O2)O1 (stereo not given in full) | 0.278 | -0.172 | 0.488 | 0.145 | -0.0813 | 0.24 | 0.338 (inactive) | -0.344 | -0.394 | 0.44 (inactive)
25 | CC(C)CON=C1C[C@@H](O)[C@@H](O)[C@@H]2[C@@H]3C(=O)N(Cc4ccccc4)C(=O)[C@@H]3CC[C@H]12 | -0.216 | 0.785 | -0.155 | 0.825 | -0.48 | 0.974 | -1.26 (inactive) | -0.0623 | -0.628 | 0.312 (inactive)
26 | COCCNC(=O)OCC1CCCC2(CC(OC(=O)NCc3cccc4ccccc34)CC(CCC(=O)N[C@@H](C)C(=O)OC)O2)O1 (stereo not given in full) | 1.89 | -0.812 | 0.791 | -0.215 | -0.886 | 1.64 | -0.0355 (inactive) | -0.125 | -1.16 | 1.67 (inactive)
27 | CC(=O)OC[C@H]1O[C@H](CC=NOCC[C@@H]2C=C[C@H](OC(C)=O)[C@@H](COC(C)=O)O2)C=C[C@@H]1OC(C)=O | -0.542 | -0.282 | -0.441 | 0.0077 | -0.786 | -0.314 | -0.267 (inactive) | 0.503 | 0.394 | 0.125 (inactive)
28 | CCOC(=O)[C@H](Cc1ccccc1)NC(=O)CCC1CC(OC(=O)NCCc2ccc(F)cc2)CC2(CCCC(COC(=O)NCc3cccc(C(F)(F)F)c3)O2)O1 (stereo not given in full) | -0.754 | 0.15 | -0.875 | -0.0822 | -1.82 | 0.502 | -0.306 (inactive) | 0.562 | 0.464 | 1.39 (inactive)
